# Reference: PubChem BioAssay (NCATS)
# Several values for one entry are separate records, joined by “and”; a condition that tells them apart may be missing. Equal values may be shown once. Unmarked numbers belong to inactive results. Inconclusive results are not listed. Where a call stands in place of a potency, no number is given. Activity calls are given as the source filed them. Unless noted, calls come from the whole dose curve; as a rule, active = well fitted curve in the direction sought with a large enough effect; inconclusive = small, poorly fitted or top-dose-only effect, or another doubt; inactive = no such curve, though single readings can be large; an effect the other way counts as inactive or inconclusive.
# Tests used:
# [1] = tested on: CASKI; experiment: Primary qHTS to identify gynecologic anti-cancer compounds using libraries of approved drugs and bioactive compounds (AID 1345084); conditions: Gynecologic cancer cell panel viability, ATPlite luminescence, 48 h; series mostly up to 57.5 µM; note: nearly all actives have a fitted effect of over 55% in size
# Procedure, shortened: (§1)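 Luminescence from the ATPlite ATP-monitoring reagent indicates viable cell number; lower signal means cytotoxicity. Cells received compound 16 h after seeding and were exposed for 48 h across five concentrations.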
# [2] = tested on: Es-2; experiment: as above; conditions: Gynecologic cancer cell panel viability, ATPlite luminescence, 48 h; series mostly up to 57.5 µM
# Procedure, shortened: as §1
# [3] = tested on: HeLa; experiment: as above; conditions: Gynecologic cancer cell panel viability, ATPlite luminescence, 48 h; series mostly up to 57.5 µM
# Procedure, shortened: as §1
# [4] = tested on: Hek293T; experiment: as above; conditions: Gynecologic cancer cell panel viability, ATPlite luminescence, 48 h, control line for the selectivity index; series mostly up to 57.5 µM
# Procedure, shortened: as §1
# [5] = tested on: JEG-3; experiment: as above; conditions: Gynecologic cancer cell panel viability, ATPlite luminescence, 48 h; series mostly up to 57.5 µM
# Procedure, shortened: as §1
# [6] = tested on: OV90; experiment: as above; conditions: Gynecologic cancer cell panel viability, ATPlite luminescence, 48 h; series mostly up to 57.5 µM
# Procedure, shortened: as §1
# [7] = tested on: PA-1; experiment: as above; conditions: Gynecologic cancer cell panel viability, ATPlite luminescence, 48 h; series mostly up to 57.5 µM
# Procedure, shortened: as §1
# [8] = tested on: SKOV3; experiment: as above; conditions: Gynecologic cancer cell panel viability, ATPlite luminescence, 48 h; series mostly up to 57.5 µM
# Procedure, shortened: as §1
# [9] = tested on: Tov-21-G; experiment: as above; conditions: Gynecologic cancer cell panel viability, ATPlite luminescence, 48 h; series mostly up to 57.5 µM
# Procedure, shortened: as §1
# [10] = tested on: Tov112D; experiment: as above; conditions: Gynecologic cancer cell panel viability, ATPlite luminescence, 48 h; series mostly up to 57.5 µM
# Procedure, shortened: as §1
# [11] = Drug repurposing screens with cells derived from glioblastoma tumor samples (AID 1345199); conditions: GBM patient neurospheres viability, ATP luminescence, 48 h; note: nearly all actives have a fitted effect of over 40% in size; note: potency is the fitted concentration of half-maximal effect
# Procedure, shortened: (§2)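 Four patient lines of CD133+ GBM neurospheres were screened at several concentrations; hits were retested in those lines plus three slower-growing GBM lines, using 48-hour treatment and ATP-based viability.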
# [12] = tested on: astro; experiment: as above; conditions: viability, ATP luminescence, 48 h; series mostly up to 45.9 µM
# Procedure, shortened: as §2
# [13] = target: Nuclear receptor subfamily 1 group I member 2 (Rattus norvegicus) (UniProt Q9R1A7); experiment: qHTS assay for small molecule activators of the rat pregnane X receptor (rPXR) signaling pathway (AID 651751; call rule not given here); conditions: rPXR reporter cells, luciferase (One-Glo), 24 h
# Sequence of Nuclear receptor subfamily 1 group I member 2 (Rattus norvegicus) (Q9R1A7 whole entry, looked up): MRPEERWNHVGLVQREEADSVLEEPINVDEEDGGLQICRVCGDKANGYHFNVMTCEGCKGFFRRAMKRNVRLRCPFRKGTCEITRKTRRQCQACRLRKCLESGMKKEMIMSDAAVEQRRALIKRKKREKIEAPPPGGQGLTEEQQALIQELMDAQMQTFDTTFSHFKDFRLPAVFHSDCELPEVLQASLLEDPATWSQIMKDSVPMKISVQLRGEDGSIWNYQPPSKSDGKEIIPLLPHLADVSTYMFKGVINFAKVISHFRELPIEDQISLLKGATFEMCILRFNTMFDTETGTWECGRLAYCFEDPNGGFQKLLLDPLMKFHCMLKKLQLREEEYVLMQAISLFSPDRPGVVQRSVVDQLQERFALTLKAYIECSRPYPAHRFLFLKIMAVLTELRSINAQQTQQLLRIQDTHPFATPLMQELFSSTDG
# [14] = qHTS assay for small molecule activators of the human pregnane X receptor (PXR) signaling pathway (AID 720659; call rule not given here)
# [15] = at 45.9 µM (top of the series), tumour line B
# [16] = at 45.9 µM (top of the series), tumour line D
# [17] = at 46 µM (top of the series), tumour line A
# [18] = at 46.1 µM (top of the series), tumour line C
compound,measurement,setting,value
C=CCn1c(=O)n([C@@H]2O[C@H](CO)[C@@H](O)[C@H]2O)c2nc(N)[nH]c(=O)c21,Potency,[1],inactive
same,Potency,[2],inactive
same,Potency,[3],inactive
same,Potency,[4],inactive
same,Potency,[5],inactive
same,Potency,[6],inactive
same,Potency,[7],inactive
same,Potency,[8],inactive
same,Potency,[9],inactive
same,Potency,[10],inactive
same,"activity, negative = cell killing",[11]; [15],-4.36%
same,"activity, negative = cell killing",[11]; [16],2.91%
same,"activity, negative = cell killing",[11]; [17],-17.2%
same,"activity, negative = cell killing",[11]; [18],-7.78%
same,Potency,[12],inactive
CNC(=O)Oc1ccc2c(c1)[C@]1(C)CCN(C)[C@@H]1N2C,Potency,[1],inactive
same,Potency,[2],inactive
same,Potency,[3],inactive
same,Potency,[4],inactive
same,Potency,[5],inactive
same,Potency,[6],inactive
same,Potency,[7],inactive
same,Potency,[8],inactive
same,Potency,[9],inactive
same,Potency,[10],inactive
same,"activity, negative = cell killing",[11]; [15],-15.9%
same,"activity, negative = cell killing",[11]; [16],-13.4%
same,"activity, negative = cell killing",[11]; [18],-13.5%
same,Potency,[11]; tumour line A,35.5 µM (active)
same,Potency,[12],inactive
same,max response,[13],1.34%
same,outcome,[14],inactive
CN(C)CC[C@@H](c1ccc(Cl)cc1)c1ccccn1,Potency,[1],inactive
same,Potency,[2],inactive
same,Potency,[3],inactive
same,Potency,[4],inactive
same,Potency,[5],inactive
same,Potency,[6],inactive
same,Potency,[7],inactive
same,Potency,[8],inactive
same,Potency,[9],inactive
same,Potency,[10],inactive
same,"activity, negative = cell killing",[11]; [15],-9.08%
same,"activity, negative = cell killing",[11]; [16],-26.8%
same,"activity, negative = cell killing",[11]; [18],-11.4%
same,Potency,[11]; tumour line A,14.1 µM (active)
same,Potency,[12],inactive
O=C(O)c1ccccc1O,Potency,[1],inactive
same,Potency,[2],inactive
same,Potency,[3],inactive
same,Potency,[4],inactive
same,Potency,[5],inactive
same,Potency,[6],inactive
same,Potency,[7],inactive
same,Potency,[8],inactive
same,Potency,[9],inactive
same,Potency,[10],inactive
same,"activity, negative = cell killing",[11]; [15],-1.6% and -1.62%
same,"activity, negative = cell killing",[11]; [16],-9.17% and -18.2%
same,"activity, negative = cell killing",[11]; [17],-20.3%
same,"activity, negative = cell killing",[11]; [18],-6.51% and 1.73%
same,Potency,[12],inactive
Cc1ncc([N+](=O)[O-])n1CC(O)CCl (stereo unspecified),Potency,[1],inactive
same,Potency,[2],inactive
same,Potency,[3],inactive
same,Potency,[4],inactive
same,Potency,[5],inactive
same,Potency,[6],inactive
same,Potency,[7],inactive
same,Potency,[8],inactive
same,Potency,[9],inactive
same,Potency,[10],inactive
same,"activity, negative = cell killing","[11]; at 20 µM (top of the series), tumour line C",-11.2%
same,"activity, negative = cell killing","[11]; at 21.2 µM (top of the series), tumour line B",-18%
same,"activity, negative = cell killing","[11]; at 21.2 µM (top of the series), tumour line D",-1.81%
same,"activity, negative = cell killing","[11]; at 21.3 µM (top of the series), tumour line A",-11.7%
same,Potency,[12],inactive
C[C@@H]1CN(c2c(F)c(F)c3c(=O)c(C(=O)O)cn(C4CC4)c3c2F)C[C@H](C)N1,Potency,[1],inactive
same,Potency,[2],inactive
same,Potency,[3],inactive
same,Potency,[4],inactive
same,Potency,[5],inactive
same,Potency,[6],inactive
same,Potency,[7],inactive
same,Potency,[8],inactive
same,Potency,[9],inactive
same,Potency,[10],inactive
same,"activity, negative = cell killing",[11]; [15],-1.06%
same,"activity, negative = cell killing",[11]; [16],-13.8%
same,"activity, negative = cell killing",[11]; [17],-28.8%
same,"activity, negative = cell killing",[11]; [18],26.5%
same,Potency,[12],inactive
Cc1cc(O)cc2c1O[C@](C)(CCC[C@H](C)CCC[C@H](C)CCCC(C)C)CC2,Potency,[1],inactive
same,Potency,[2],inactive
same,Potency,[3],inactive
same,Potency,[4],inactive
same,Potency,[5],inactive
same,Potency,[6],inactive
same,Potency,[7],inactive
same,Potency,[8],inactive
same,Potency,[9],inactive
same,Potency,[10],inactive
same,"activity, negative = cell killing",[11]; [18],-14.5%
same,Potency,[11]; tumour line A,5.01 µM (active)
same,Potency,[11]; tumour line B,17.8 µM (active)
same,Potency,[11]; tumour line D,35.5 µM (active)
same,Potency,[12],inactive
CC(C)(C(=O)O)c1ccc(C(O)CCCN2CCC(C(O)(c3ccccc3)c3ccccc3)CC2)cc1 (stereo unspecified),Potency,[1],inactive
same,Potency,[2],inactive
same,Potency,[3],inactive
same,Potency,[4],inactive
same,Potency,[5],inactive
same,Potency,[6],inactive
same,Potency,[7],inactive
same,Potency,[8],inactive
same,Potency,[9],inactive
same,Potency,[10],inactive
same,"activity, negative = cell killing",[11]; [15],0.768%
same,"activity, negative = cell killing",[11]; [16],0.91%
same,"activity, negative = cell killing",[11]; [17],-18.8%
same,"activity, negative = cell killing",[11]; [18],14%
same,Potency,[12],inactive
C[C@@H](O)[C@H](N)C(=O)O,Potency,[1],inactive
same,Potency,[2],inactive
same,Potency,[3],inactive
same,Potency,[4],inactive
same,Potency,[5],inactive
same,Potency,[6],inactive
same,Potency,[7],inactive
same,Potency,[8],inactive
same,Potency,[9],inactive
same,Potency,[10],inactive
same,"activity, negative = cell killing",[11]; [15],-15.7%
same,"activity, negative = cell killing",[11]; [16],-16.8%
same,"activity, negative = cell killing",[11]; [17],-29.7%
same,"activity, negative = cell killing",[11]; [18],2.15%
same,Potency,[12],inactive
N[C@@H](CSCCCO)C(=O)O,Potency,[1],inactive
same,Potency,[2],inactive
same,Potency,[3],inactive
same,Potency,[4],inactive
same,Potency,[5],inactive
same,Potency,[6],inactive
same,Potency,[7],inactive
same,Potency,[8],inactive
same,Potency,[9],inactive
same,Potency,[10],inactive
same,"activity, negative = cell killing",[11]; [15],0.365%
same,"activity, negative = cell killing",[11]; [16],-10%
same,"activity, negative = cell killing",[11]; [17],-27%
same,"activity, negative = cell killing",[11]; [18],-8.48%
same,Potency,[12],inactive
O=c1[nH]cnc2c1ncn2[C@@H]1O[C@H](CO)[C@@H](O)[C@H]1O,Potency,[1],inactive
same,Potency,[2],inactive
same,Potency,[3],inactive
same,Potency,[4],inactive
same,Potency,[5],inactive
same,Potency,[6],inactive
same,Potency,[7],inactive
same,Potency,[8],inactive
same,Potency,[9],inactive
same,Potency,[10],inactive
same,"activity, negative = cell killing",[11]; [15],9.46%
same,"activity, negative = cell killing",[11]; [16],-5.06%
same,"activity, negative = cell killing",[11]; [17],7.03%
same,"activity, negative = cell killing",[11]; [18],2.71%
same,Potency,[12],inactive
OC[C@H]1O[C@@H](O[C@@H]2[C@@H](CO)O[C@](O)(CO)[C@H]2O)[C@H](O)[C@@H](O)[C@H]1O,Potency,[1],inactive
same,Potency,[2],inactive
same,Potency,[3],inactive
same,Potency,[4],inactive
same,Potency,[5],inactive
same,Potency,[6],inactive
same,Potency,[7],inactive
same,Potency,[8],inactive
same,Potency,[9],inactive
same,Potency,[10],inactive
same,"activity, negative = cell killing",[11]; [15],-1.82%
same,"activity, negative = cell killing",[11]; [16],8.93%
same,"activity, negative = cell killing",[11]; [17],-20.9%
same,"activity, negative = cell killing",[11]; [18],-24.2%
same,Potency,[12],inactive
OCC(O)CN1CCN(c2ccccc2)CC1 (stereo unspecified),Potency,[1],inactive
same,Potency,[2],inactive
same,Potency,[3],inactive
same,Potency,[4],inactive
same,Potency,[5],inactive
same,Potency,[6],inactive
same,Potency,[7],inactive
same,Potency,[8],inactive
same,Potency,[9],inactive
same,Potency,[10],inactive
same,"activity, negative = cell killing",[11]; [15],-18.5%
same,"activity, negative = cell killing",[11]; [16],-7.12%
same,"activity, negative = cell killing",[11]; [18],-25.1%
same,Potency,[12],inactive
